HGIII-sPLA2 inh – Inhibits HGIII-sPLA2 liposome hydrolysis, primary screen | QFRET BODIPY PC-A2 liposome hydrolysis, fluorescence | inhibition, % at 12.2 µM | actives 0.56% (n = 370,000);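 active = inhibition above mean plus 3 SD of compounds lying within the high and low control bounds, cut at about 19% in these data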;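 also: 0% = median of test compound wells and 100% = no enzyme DMSO wells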
Target sequence (Q9NZ20 whole entry, looked up): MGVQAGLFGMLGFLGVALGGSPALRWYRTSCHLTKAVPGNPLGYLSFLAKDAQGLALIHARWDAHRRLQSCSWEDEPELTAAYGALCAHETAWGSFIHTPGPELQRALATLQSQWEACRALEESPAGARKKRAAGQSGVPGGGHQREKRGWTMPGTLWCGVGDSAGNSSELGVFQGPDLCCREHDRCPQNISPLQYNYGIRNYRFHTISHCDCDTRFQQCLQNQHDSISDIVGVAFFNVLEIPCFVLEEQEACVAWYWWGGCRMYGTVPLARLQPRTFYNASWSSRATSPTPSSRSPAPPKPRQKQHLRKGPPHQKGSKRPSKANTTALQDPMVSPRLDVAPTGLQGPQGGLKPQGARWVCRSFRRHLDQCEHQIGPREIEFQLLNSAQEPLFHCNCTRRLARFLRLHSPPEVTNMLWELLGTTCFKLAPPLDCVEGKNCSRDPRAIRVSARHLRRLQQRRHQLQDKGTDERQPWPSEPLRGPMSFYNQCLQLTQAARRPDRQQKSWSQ
MsrA act – bovine methionine sulfoxide reductase A activation. AID 602163. purified bovine MsrA, absorbance read-out. activation, % at 10.6 µM. actives 0.3% (n = 360,000); in the data active = activation above about 7.5%;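 also: 0% = vehicle and 100% = reference activator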
rCAG binder – molecules binding r(CAG) RNA repeats | actives 1.3% (n = 370,000) | inhibition, % at 3 µM | AID 651821 | r(CAG) RNA repeat, TO-PRO-1 dye displacement fluorescence;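 active = inhibition above the plate cutoff, the mean of all test compounds on that plate plus 3 SD, cut at about 35% in these data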;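 also: 0% = DMSO alone and 100% = 100 µM mitoxantrone as full dye displacement; higher means more dye released from RNA so lower well fluorescence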
MsrA inhibitor – bovine MsrA inhibition; purified bovine MsrA, absorbance read-out; actives 0.75% (n = 360,000); inhibition, % at 15.5 µM; AID 651718; in the data active = inhibition above about 4.5%;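 also: 0% = vehicle wells with enzyme and 100% = reference inhibitor wells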
rCAG binder conf – r(CAG) RNA repeat binding, confirmation | shares compounds with rCAG binder | TO-PRO-1 dye displacement fluorescence | inhibition, % at 3 µM | actives 70% (n = 4,300);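 active = inhibition above a per-plate cutoff, the mean inhibition of sample wells plus 3 SD, cut at about 35% in these data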;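 also: loss of TO-PRO-1 fluorescence as compound displaces dye from 1x1 AA loop RNA; 0% = DMSO only wells and 100% = 100 µM mitoxantrone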
DNA CAG counter – disrupts DNA CAG TO-PRO-1 complex, flagging rCAG hits | actives 94% (n = 4,300) | shares compounds with rCAG binder | inhibition, % at 3 µM | d(CAG) DNA oligo TO-PRO-1 dye displacement, fluorescence;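 active = inhibition above its plate's cutoff, the mean test-well inhibition plus 3 SD, cut at about 4.8% in these data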;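 also: 0% = DNA dye mix with DMSO and 100% = 100 µM mitoxantrone; hits displace the dye from DNA and so lower well fluorescence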
DNA CAG DR – counter-screen for rCAG binders: inhibitors of DNA CAG TO-PRO-1 complex; shares compounds with rCAG binder; DNA CAG/GTC duplex TO-PRO-1 dye displacement fluorescence; IC50, µM; actives 20% (n = 250); AID 686960; in the data active = IC50 below about 10 µM
* hit, by the source's call; x = not tested or not shown. This is a sample that favours compounds with a hit; in the whole collection about 2.8% have one here.

SMILES	HGIII-sPLA2 inh	MsrA act	rCAG binder	MsrA inhibitor	rCAG binder conf	DNA CAG counter	others
N#CC1=C(N)SC(N)=C(C#N)C1c1cccc(Oc2ccccc2)c1	-27	-9	60*	0	34	11*
COc1ccc(NC(=O)c2ccccc2NS(=O)(=O)c2ccc(C)cc2)c([N+](=O)[O-])c1	-34	-3	56*	1	60*	25*
Cc1ccc2nc(-c3ccc(NC(=O)CCN4C(=O)c5ccccc5C4=O)cc3)sc2c1	7	-13	6	1	x	x
O=C(CNc1cccc(C(F)(F)F)c1)N/N=C/C1CCCCC1	-7	-3	1	-1	x	x
COC(=O)c1cc(=O)n(-c2ccc(C(F)(F)F)cc2)[nH]1	-9	-2	61*	0	5	3
O=C(O)c1ccc(N/N=C/c2ccc(-c3ccccc3)cc2)cc1	-37	-17	62*	4	72*	25*
COc1ccc(N2CCN(C(=O)CN3CCN(c4nc(-c5ccc(F)cc5)cs4)CC3)CC2)cc1	-4	-3	1	0	x	x
COc1cc(C=Nn2c(-c3ccccc3F)n[nH]c2=S)ccc1OCc1ccccc1	-9	x	53*	x	48*	12*
Cc1cc(/C=C2\SC(=S)NC2=O)c(C)n1-c1cccc(O)c1	10	-6	52*	1	35*	14*
COc1ccc(N2CSC3=C(C#N)C(c4cccc(OC)c4OC)CC(=O)N3C2)cc1 (configuration not stated)	-6	1	28	2	x	x
Cc1ccc(S(=O)(=O)N2[C@@H](c3ccc(F)cc3)C(C(=O)O)=CC[C@H]2c2cccc(Cl)c2)cc1	-1	-4	8	1	x	x
COc1ccccc1N=c1oc2cc(O)ccc2cc1C(N)=O	-5	-2	40*	2	6	2
O=S(=O)(c1ccc(NC(=S)N/N=C/c2ccc(O)c(O)c2)cc1)N1CCOCC1	-3	-8	19	1	x	x
Cc1c(CC(=O)O)c(=O)oc2cc(OCc3ccc(Br)cc3)ccc12	-19	-5	40*	1	47*	9.7*	DNA CAG DR=>30
Cc1ccc(OCCn2c(C)nc3ccccc32)cc1	2	-2	-3	-1	x	x
COc1ccc(C(=O)N/N=C/c2sc3ccccc3c2O)cc1	x	-5	x	x	x	x
O=[N+]([O-])c1nccn1C1C=CC(O)C(CO)O1 (configuration not stated)	0	-3	0	0	x	x
CC1(C(=O)NS(=O)(=O)c2cccc(Cl)c2)CCN1C(=O)c1ccccc1CCc1ccccc1 (configuration not stated)	-38	1	61*	0	60*	22*
COc1ccc(/C=C2/SC(=S)N(c3ccc(S(=O)(=O)Nc4nccs4)cc3)C2=O)cc1	-14	-3	73*	2	77*	44*
COc1cc(/C=N/NC(=O)Cc2nnc(NC(=O)c3ccccc3)s2)ccc1O	-4	-4	38*	2	15	7.5*
COc1ccc(C2CC(=O)N3CN(c4ccc(C)c(Cl)c4)CSC3=C2C#N)cc1 (configuration not stated)	5	-1	38*	3	14	8.3*
Cc1cc(N2CCOCC2)nc(SCC(=O)c2ccc(Cl)cc2)n1	-15	1	-4	1	x	x
COc1ccc(Cl)cc1NC(=O)CN(C)C(=O)c1ccc(N2CCCCCC2)c([N+](=O)[O-])c1	-1	0	8	2	x	x
O=C(Nc1ccccc1C(=O)O)c1ccc(Br)c(S(=O)(=O)NCc2ccccc2)c1	-38	-1	73*	0	61*	22*
O=C(CNC(c1ccccc1)c1ccccc1)Nc1ccccc1Br	-13	-2	1	1	x	x
COc1ccccc1C=C(C(=O)c1ccccc1)c1ccccc1	3	-11	1	2	x	x
Cc1csc(NC(=O)CSc2sc3c(O)cc(=O)[nH]c3c2C#N)n1	-3	-2	75*	3	37*	14*
O=C(CSc1ccc(Br)c2cccc(Cl)c12)Nc1ccc(S(=O)(=O)Nc2nccs2)cc1	-49	-11	77*	2	75*	43*

Screening results (PubChem)
